Reference: the supplement of paper PMC11417369
± gives the standard deviation of the averaged measurements. In all, about 25,000 sequences were measured (“ln(normalized median fluorescence intensity)”: median about 8.9, highest 2% from about 10 on). What follows is part of a selection rich in the highest values, with near analogues and random picks from the rest.

tested on: PfAP2-LT AP2 domain (GST-tagged); test: gcPBM binding intensity (ln(normalized median fluorescence intensity)); higher = stronger DNA binding
In short: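 Alexa488 anti-GST antibody, scanned at 488 nm, detected GST-tagged P. falciparum DNA-binding domains that had been expressed in E. coli and incubated for 1 h on an Agilent 4 × 180k array. The array carried primer-extended double-stranded 36-bp intergenic genomic probes and negative controls. Binding intensity is the highest Masliner-normalised natural-log median intensity across replicate spots of either orientation of each probe.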

“ATTTATATGTAGATGTGTACTTAATTGTAATGTGTT [XGTACX_site6422]” and “TTTATTTCCTTTTTGTGTACATATATATGTAATTCA [XGTACX_site1718]” are within error of each other in “gcPBM binding intensity (ln)” value: 8.95 ± 0.45 for the first, 8.78 ± 0.53 for the second.

“AACAAAATTGAAGGAACACACATACATATTTATATA [CACACA_site6227]” and “AATTTATAAATAATTAATTTGATAAATTATAAAGGG [GTGCAC_negctrl_site544]” are within error of each other in “gcPBM binding intensity (ln)” value: 9.07 ± 0.41 for the first, 8.45 ± 0.45 for the second.

“AAAAAGAAATATTTATGTACATAATAATAATATTTT [XGTACX_site4693]” and “GGCTAAAAGTTGCACACACACAAAAAAAAAAAAAAA [CACACA_site7531]” are within error of each other in “gcPBM binding intensity (ln)” value: 8.63 ± 0.44 for the first, 9.37 ± 0.51 for the second.

“ATTTATGAAAGAAATAGTACACACATAAACATTTGT [XGTACX_site5862]” and “TATAAAAAAATATATATATATATTATATGTGTAGAA [TGCATGCA_negctrl_site391]” are within error of each other in “gcPBM binding intensity (ln)” value: 9.03 ± 0.36 for the first, 8.71 ± 0.54 for the second.

“GTAATCCACAAACACACACACATACACATATATATA [CACACA_site2728]” and “AAAAAAAAAAAAAAGACACACATATATATATATATA [CACACA_site633]” are within error of each other in “gcPBM binding intensity (ln)” value: 9.98 ± 0.19 for the first, 10.1 ± 0.13 for the second.

First: AATCCACAAAGACACACACACACATATATATATATA [CACACA_site1269]
Second: TATTTATTTAAAGGCACACATATTTTTATACTTTCT [CACACA_site3163]
The “gcPBM binding intensity (ln)” value of the first is higher: 10.2 ± 0.23 for the first, 8.79 ± 0.49 for the second.

Compared with “AAATTTATAAAGAACACACACATATATATATATATA [CACACA_site48]”, “AATTTTTTTTTTTTTTTTTTTTATATATGTGTGTGT [XGTACX_negctrl_site129]” is lower in “gcPBM binding intensity (ln)” value: 10 ± 0.21 for the first, 9.32 ± 0.42 for the second.

First: TTTTTTATATATGTGTGTGTGTGTGTGTCAAGTTTA [GTGCAC_negctrl_site460]
Second: TGTGTCAAGTTTAATAAACGCATATAATATATATGA [CACACA_negctrl_site607]
The “gcPBM binding intensity (ln)” value of the first is higher: 10.3 ± 0.24 for the first, 8.59 ± 0.41 for the second.

“TTTATATTTAAATGCATGCACTTTCTATTTTTTTTT [GTGCAC_site9959]” and “CTTACATATTACATATGTACATATACACCTTATGTC [XGTACX_site4679]” are within error of each other in “gcPBM binding intensity (ln)” value: 9.13 ± 0.53 for the first, 9.19 ± 0.41 for the second.

Going from “TTATTGCGCACAATTTGTACATATATATATATAGAA [XGTACX_site7573]” to “TACAATTGTAAAGGCGCACACATATATATATATATA [CACACA_site1392]”, the “gcPBM binding intensity (ln)” value rises from 8.84 ± 0.4 to 10.3 ± 0.23.

“AAAAAAAGGTAAAATTGTACATACGCACAAAAATAT [XGTACX_site2887]” and “TATTGTAAGAAAGGCACACAGATAAAATTATTATAT [CACACA_site2921]” are within error of each other in “gcPBM binding intensity (ln)” value: 9 ± 0.51 for the first, 8.83 ± 0.51 for the second.

Going from “TGCAATTGTAAAGGCGCACACATATATATATATATA [CACACA_site4894]” to “GTTTTATAAAAAGGCGCACACATATACATAAATATA [CACACA_site1864]”, the “gcPBM binding intensity (ln)” value falls from 10.2 ± 0.13 to 9.37 ± 0.47.

“AATCTGATTTGTATATGTACACAAATATTTTTATTT [XGTACX_site5295]” and “TAATATCAAACCTATAGTACATAAGGTATAAAAAAG [XGTACX_site3533]” are within error of each other in “gcPBM binding intensity (ln)” value: 8.99 ± 0.53 for the first, 8.86 ± 0.44 for the second.

“TTCTGAACAAAATTATATATTTATTTTTATTTTCAT [CACACA_negctrl_site422]” and “AAAAAAAAAAAAAAAACACACAATTGAATTATTAAG [CACACA_site2864]” are within error of each other in “gcPBM binding intensity (ln)” value: 8.48 ± 0.5 for the first, 8.7 ± 0.61 for the second.

“TTCTTATATTGTACAGTACACACCTTTATAATGTTA [CACACA_site7953]” and “TATCATAAAATATGTAGTACGTATATATATAAAAAT [XGTACX_site5455]” are within error of each other in “gcPBM binding intensity (ln)” value: 9.15 ± 0.49 for the first, 8.97 ± 0.41 for the second.

“GTAATTATTAATAAAACATGCGTATAAAATTTTCTC [TGCATGCA_site50]” and “TATATATATATATTTACACACATTCATATAAATTCA [CACACA_site3532]” are within error of each other in “gcPBM binding intensity (ln)” value: 8.62 ± 0.46 for the first, 9.04 ± 0.28 for the second.

Compared with “AAATTTGGCAGACACACACACACACGCACACGCACA [CACACA_site6423]”, “CAGACGCACGTATTTGCACACATTGCCACGTAATTA [CACACA_site3349]” is lower in “gcPBM binding intensity (ln)” value: 10.4 ± 0.33 for the first, 9.28 ± 0.37 for the second.

“TACAGACATAGACACACACACACGCATAAAAAAAAA [CACACA_site6820]” and “TACACCCATAGACACACACACACGCATAAAAAAAAA [CACACA_site8428]” are within error of each other in “gcPBM binding intensity (ln)” value: 10 ± 0.51 for the first, 9.95 ± 0.55 for the second.

Going from “ATTTGGCATAGACACACACACACACGCACGCACATA [CACACA_site6424]” to “TACTTATTGTGATACTTATATTATTTTATGATTAAA [XGTACX_negctrl_site353]”, the “gcPBM binding intensity (ln)” value falls from 10.3 ± 0.28 to 8.5 ± 0.42.

“TTTTGGTGGGTTACAAGTACTCAAAATGGATTGTTA [XGTACX_site1951]” and “GTTGCCATCATTTGGCGTACAGTCAAAACCAAATCT [XGTACX_site1398]” are the same in “gcPBM binding intensity (ln)” value: 8.56 ± 0.38 for the first, 8.56 ± 0.37 for the second.

“ACAACACATATTCATCGTACATGTATTAGGAAGACA [XGTACX_site1859]” and “GTATATTGTACCATCACACATGTAAAACATAGATGT [CACACA_site5359]” are within error of each other in “gcPBM binding intensity (ln)” value: 9.04 ± 0.42 for the first, 8.94 ± 0.43 for the second.

“TGGTATATATTTCCTTGTACATATAATATATATTGT [XGTACX_site3961]” and “TAATATAATCTGAGTGCACACAAATAAATAAACATA [CACACA_site8032]” are within error of each other in “gcPBM binding intensity (ln)” value: 8.94 ± 0.51 for the first, 9.16 ± 0.44 for the second.

“ATGAGTGCACAAATATATATATATATATATATATAT [CACACA_negctrl_site404]” and “ATAAAAATAAAAAGTGTGCACACAAAAATATATATA [GTGCAC_site9931]” are within error of each other in “gcPBM binding intensity (ln)” value: 10.2 ± 0.26 for the first, 9.62 ± 0.36 for the second.

“TACACAAATATATATATATATATATATATATATATA [XGTACX_negctrl_site305]” and “CACAAATATACAAATACACACAAATATACAAATACA [CACACA_site2385]” are within error of each other in “gcPBM binding intensity (ln)” value: 10 ± 0.5 for the first, 9.42 ± 0.44 for the second.

Going from “GCACAAATATATATATATATATATATATATATATAT [GTGCAC_negctrl_site661]” to “TATAATGATGATGATAGTACGTATTAGTATAAAAAA [XGTACX_site9]”, the “gcPBM binding intensity (ln)” value falls from 10.2 ± 0.12 to 8.81 ± 0.52.

“TATACCTTTTTATTCACACATATATGTCATATGTCA [CACACA_site5423]” and “CTCTTGTCATTTTGCACACACACATGGATAGGTTAT [CACACA_site5655]” are within error of each other in “gcPBM binding intensity (ln)” value: 9.28 ± 0.5 for the first, 9.81 ± 0.33 for the second.

“ATAAAATTATATACTCGTACACAAAAAAAAAAAATA [XGTACX_site6035]” and “TATAAGTGCCGTTATACACACGTTATATAAATATTA [CACACA_site4401]” are within error of each other in “gcPBM binding intensity (ln)” value: 8.77 ± 0.47 for the first, 8.81 ± 0.4 for the second.

“CGTTTATTAAACTTGACACACACACCCCCACATATA [CACACA_site8151]” and “CACAGATAAATTAACACACACACACCCATATATATA [CACACA_site3960]” are within error of each other in “gcPBM binding intensity (ln)” value: 9.975 ± 0.064 for the first, 10.05 ± 0.071 for the second.

First: TTCCCATGTAATATTAAACACACACCCATATAACAC [CACACA_site7905]
Second: AACACAGATAAATTAACACACACACCCATATATATA [CACACA_site9310]
The “gcPBM binding intensity (ln)” value of the first is lower: 9.505 ± 0.078 for the first, 9.85 ± 0.23 for the second.

“TATTAAACTGGACACACACACACACCCATATATAAA [CACACA_site4579]” and “TATTAAACGAAACACACACACACACCCATATATAAA [CACACA_site759]” are the same in “gcPBM binding intensity (ln)” value: 10.15 ± 0.021 for the first, 10.23 ± 0.099 for the second.
